# Screening data from PubChem.
# Only a selection was taken, and hits are over-represented in it overall.
# Eya2 inh – blocks the phosphatase activity of human Eya2. recombinant Eya2, OMFP fluorescence dephosphorylation (OMFP is methylfluorescein phosphate). Potency, µM (top dose mostly 76.9 µM), inactives show at the highest dose activity, negative = inhibition, hits mostly inhibitors. 330,000 tested, 0.006% active. AID 488837; further: on the % scale 0 is the no-effect control and ±100 the full control effect
#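 Eya2 protein (added as 0.2 uM solution) was preincubated with compound for 10 min at ambient temperature in 50 mM HEPES pH 7.5, 50 mM NaCl, 5 uM MgCl2, 0.05% BSA, 1 mM DTT. OMFP (added at 50 uM) then reacted 10 min; fluorescence read at 485/525 nm.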
# a7 integrin act – activates integrin-mediated alleviation for muscular dystrophy. alpha7betagal myoblasts, beta-gal FDG fluorescence, 48 h. Potency, µM (highest dose often 38.3 µM), for the others: top-dose activation, usual class: activators. 350,000 tested, 0.064% active. AID 624291;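 further: 100% = response of the positive control SU9516; nearly all actives have a fitted effect of over 60% in size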
#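 Alpha7betagal+/- myoblasts (passage 13) were plated 16-24 hr, then exposed to compounds (1:260 dilution of DMSO stock) for 48 hours at 37C. After MPER lysis, β-galactosidase reporter activity was read as FDG fluorescence (ex 480/em 540) after 30 minutes.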
# USP2a block – blocks human ubiquitin-specific protease USP2a; O75604; USP2 core, Ub-CHOP2 coupled fluorogenic reporter, 485/531; Potency, µM (doses to about 38.3 µM), for inactives: at the highest dose activity change, negative = inhibition, hits mostly inhibitors; 330,000 tested, 0.01% active;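 further: plate controls were DMSO wells for no effect and full inhibition by NEM control for full effect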
# Target sequence (O75604 whole entry, looked up): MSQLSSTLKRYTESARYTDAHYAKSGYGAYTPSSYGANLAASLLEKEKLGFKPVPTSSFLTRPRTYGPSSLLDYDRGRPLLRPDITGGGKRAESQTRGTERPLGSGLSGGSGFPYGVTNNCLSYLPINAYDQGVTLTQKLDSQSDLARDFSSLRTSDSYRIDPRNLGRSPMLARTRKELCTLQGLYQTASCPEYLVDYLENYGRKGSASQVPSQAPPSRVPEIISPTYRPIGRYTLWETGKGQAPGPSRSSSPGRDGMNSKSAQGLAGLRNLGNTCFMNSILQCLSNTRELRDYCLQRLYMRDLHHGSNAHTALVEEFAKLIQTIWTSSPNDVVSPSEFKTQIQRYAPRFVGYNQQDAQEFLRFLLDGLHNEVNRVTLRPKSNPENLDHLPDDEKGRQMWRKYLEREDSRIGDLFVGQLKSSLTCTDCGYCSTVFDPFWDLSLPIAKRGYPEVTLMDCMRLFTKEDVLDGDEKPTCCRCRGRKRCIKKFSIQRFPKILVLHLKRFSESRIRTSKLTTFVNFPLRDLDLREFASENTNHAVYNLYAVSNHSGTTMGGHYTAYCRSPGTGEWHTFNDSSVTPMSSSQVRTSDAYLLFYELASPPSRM
#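 USP2 core (10nM final) preincubated 30min RT with compound in 20mM Tris-HCl pH 8.0, 2mM CaCl2, 2mM beta-mercaptoethanol, 0.05% CHAPS; 25nM Ub-CHOP2 plus 25nM reporter substrate added, fluorescence (Ex485/Em531) read after 60min.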
# MmCpn inh – M. maripaludis TRiC chaperonin inhibition | purified Mm-Cpn ATPase, ADP Transcreener TR-FRET | Potency, µM (highest dose often 76.9 µM), for the others: top-dose activity, negative = inhibition, actives largely listed as inhibitors | 330,000 tested, 0.031% active; further: on the % scale 0 is the no-effect control and ±100 the full control effect; nearly all actives have a fitted effect of over 80% in size
#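 Purified archaeal Mm-CPN (25nM final) preincubated 10 min at 37degC with compound, then 10uM ATP for 30 min at 37degC; ADP measured by HTRF Transcreener TR-FRET; buffer 30 mM TRIS pH 7.4, 100mM KCl, 5mM MgCl2, 1mM DTT.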
# ClpP mod – qHTS Assay for Activators of ClpP. ATP-dependent Clp protease proteolytic subunit (Bacillus subtilis (strain 168)), P80244. purified B. subtilis ClpP, FRET peptide cleavage, 20 min. Potency, µM (highest dose often 57.5 µM), inactives show at the top dose activity change, negative = active. 340,000 tested, 1.9% active. AID 651965, 2013; active means well fitted falling curve with a large enough effect; inconclusive means small, poorly fitted or top-dose-only effect; inactive means no such curve, though single readings can be large or run the other way; further: the source files actives as falling curves though it sought activators and does not explain the sign; nearly all actives have a fitted effect of over 65% in size
#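 FRET quenching reversal measured ClpP activation: 10 microg/mL B. subtilis ClpP at pH 8 with the FRET-FV decapeptide, read at 430 nm after 320 nm excitation. The 20-min minus 0-min signal was scaled between DMSO/no-enzyme wells and ADEP (5.8 microM final).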
# p53 reactivation – restores transcriptional activity of mutant p53 | H1299 p53-A138V BP100-luciferase reporter, luminescence, 24 h | Potency, µM (doses to about 92.2 µM), without a hit: at the top dose activity change, positive = activation, most hits filed as activators | 320,000 tested, 0.063% active | AID 504706; further: % of control where 0% means no effect; nearly all actives have a fitted effect of over 45% in size
#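 H1299 (p53-null), stable ts p53-A138V + BP100-Luc; 1000 cells/well, Opti-MEM/10% FBS; cpd 4 pt, 1:5; 24 h, 37 deg C, 5% CO2; detection reagent 10 min RT; luminescence.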
# An asterisk follows results filed as active; ? = inconclusive; / = no result shown; [ ] = remark or other dose. Unless noted, the call rests on the fitted dose curve; in most records, active means well fitted curve in the direction sought with a large enough effect; inconclusive means small, poorly fitted or top-dose-only effect, or another doubt; inactive means no such curve, though single readings can be large; an effect the other way counts as inactive or inconclusive. Potency means the concentration at half of the fitted maximal effect.
SMILES,Eya2 inh,a7 integrin act,USP2a block,MmCpn inh,ClpP mod,p53 reactivation
CCC(C)c1ccccc1NC(=O)COC(=O)c1ccc2c(c1)S(=O)(=O)c1ccccc1C2=O (centres undefined),-1%,1%,5%,0%,22µM*,4%
CCc1ccc(NC(=O)c2sc3nc(C)c(C(=O)Nc4ccc(C)cc4C)c(-c4ccco4)c3c2N)cc1,/,/,/,/,-2%,/
COCCn1c(N)c(C(=O)NCC2CCCO2)c2nc3ccccc3nc21 (centres undefined),-19%,6%,-1%,-9%,?,-14%
Cc1cccc2[nH]cc(/C=C3/C=Nc4ccccc43)c12,/,/,/,/,-9%,/
COc1ccccc1-c1nnc(-c2ccc(N3CCOCC3)cc2)o1,-4%,-5%,2%,-16%,18µM*,8%
Cc1ccc(F)cc1NC(=O)COC(=O)c1ccc(S(C)(=O)=O)c([N+](=O)[O-])c1,/,/,/,/,0%,/
CC(C)(C)c1ccc(C(=O)Nc2onc3c2CCCC3)cc1,/,/,/,/,1%,/
NC(=O)c1ccc(-c2ccc(Br)cc2)o1,-4%,18%,-2%,?,28µM*,?
Cc1cccc(OCC(=O)Nc2ccc(O)c(-c3nc4ccccc4o3)c2)c1,/,/,/,/,-1%,/
CN(C)CCOCCP(=O)(c1ccccc1)c1ccccc1,4%,-8%,10µM*,?,1%,-2%
CCCCCN(CCCCC)c1ccc(/C=C/c2ccnc3ccccc23)cc1,/,/,/,/,2%,/
O=C(OC1CCOC1=O)c1cc(-c2ccc(Br)cc2)nc2ccccc12 (centres undefined),-29%,?,1%,-12%,?,1%
CCOC(=O)CSc1nc(=O)n2cc(C)ccc2n1,5%,12%,0%,-1%,/,5%
CC(CN1CCOCC1)OC(=O)c1ccccc1 (centres undefined),?,37%,0%,1%,-7%,-2%
Cc1ccc(-c2cc3nc(-c4ccc(Br)cc4)cc(N)n3n2)cc1,-1%,19%,1%,-10%,28µM*,4%
O=C(Cn1nc(-c2ccc(Cl)cc2)ccc1=O)NCCCN1CCN(Cc2ccccc2)CC1,-15%,-33%,-1%,2%,32µM*,9%
CCOc1ccccc1NC(=O)CC1Nc2ccccc2NC1=O (centres undefined),-12%,-3%,-11%,-1%,25µM*,14%
C=CCOC(=O)C1=C(C)NC(=O)NC1c1ccc(O)cc1 (centres undefined),9%,19%,1%,0%,1%,/
Cc1oc2c(CN3CCOCC3)c(O)ccc2c(=O)c1-c1ccc(Cl)cc1,-9%,-3%,-6%,-3%,4%,0%
COc1ccc(CNC(=O)c2sc3nc[nH]c(=O)c3c2C)cc1,/,/,/,/,40µM*,/
O=[S+]([O-])([O-])c1ccc2c(c1)cc([S+](=O)([O-])[O-])c1nn(-c3ccc(/C=C/c4ccc(-n5nc6c([S+](=O)([O-])[O-])cc7cc([S+](=O)([O-])[O-])ccc7c6n5)cc4[S+](=O)([O-])[O-])c([S+](=O)([O-])[O-])c3)nc12,/,/,/,/,4%,/
O=C1NCCc2c1[nH]c1ccccc21,-7%,14%,-3%,0%,25µM*,1%
CC(=O)Nc1cccc(-c2cn3ccc(C)cc3n2)c1,0%,28%,-6%,-2%,3%,2%
COc1ccccc1NC(=O)CSC1=NC(=O)C(NC(C)=O)C(=O)N1 (centres undefined),14%,15%,1%,-1%,28µM*,2%
CC1(C)CC(N2CCOCC2)=CC(=S)N1,/,/,/,/,-2%,/
SMILES,Eya2 inh,a7 integrin act,USP2a block,MmCpn inh,ClpP mod,p53 reactivation
COc1cc(Cl)c(S(=O)(=O)NCCc2c(C)[nH]c3c(C)cccc23)cc1Cl,/,/,/,/,0%,/
COc1ccc(NC(=O)C2CCN(S(=O)(=O)c3ccc4[nH]c(=O)ccc4c3)CC2)cc1Cl,/,/,/,/,-6%,/
Cc1ccc(Nc2nc(NCc3ccco3)nc3nccnc23)c(C)c1,/,/,/,/,0%,/
O=C(O)/C=C\C(=O)Nc1ccccc1C(=O)NCc1ccccc1,8%,25%,-1%,-1%,4µM*,2%
COc1ccc(OCCC(=O)OCC(=O)NC(=O)NC2CCCCC2)cc1,-8%,17%,-1%,-1%,20µM*,22%
Fc1ccc2nc(Nc3nc4cc5c(cc4s3)OCO5)sc2c1,-4%,-19%,-1%,?,?,?
COCC(C)NC(=O)c1ccccc1OC(C)=O (centres undefined),3%,-4%,5%,-3%,25µM*,7%
CN(C)c1ccc(NC(=O)C2C3C=CC(C3)C2C(=O)O)cc1 (centres undefined),-13%,-34%,0%,25µM*,0%,9%
COc1ccc(-c2cc(C(=O)OC3CCOC3=O)c3ccccc3n2)cc1 (centres undefined),-8%,-8%,0%,-3%,25µM*,7%
COc1ccc2oc(=O)c(C(=O)NCC3CCCO3)cc2c1 (centres undefined),15%[15.4 µM],7%,3%,-8%,28µM*,?
COc1cccc2sc(=NC(=O)CCS(=O)(=O)c3ccc(C)cc3)n(C)c12,-13%,-10%,-2%,-14%,3.2µM*,-7%
CN(CC(=O)Nc1ccc(Cl)cc1)C(=O)CCc1nc2sc3c(c2c(=O)[nH]1)CCCC3,-14%,-26%,0%,-1%,32µM*,15%
Cc1oc(-c2nc3ccccc3n2C)cc1C(=O)c1ccccc1,2%,-20%,1%,-4%,0%,10µM*
CCOc1ccc(-c2cc(NC(=O)Nc3ccccc3Cl)c(C(=O)OC)s2)cc1,/,/,/,/,14µM*,/
O=C(Nc1cccc(-c2nc3ccccc3o2)c1)c1cc([N+](=O)[O-])ccc1N1CCOCC1,/,/,/,/,0%,/
O=S(=O)(c1ccccc1Br)N1CCN(c2nc(-c3ccccc3)nc3ccccc23)CC1,/,/,/,/,-7%,/
Cc1c(C(=O)OCC(=O)NCCN2C(=O)CSC2=O)oc2c1ccc1ccccc12,-2%,-10%,-1%,-3%,32µM*,-2%
CN(/N=C/c1ccc2c(c1)OCO2)c1ccccc1,-9%,25%,-4%,0%,0%,10µM*
CCOc1ccc2[nH]c(=O)c(CN(Cc3ccco3)C(=O)c3ccc(Br)cc3)cc2c1,12%,-3%,-1%,0%,?,7%
CC(=O)N1N=C(c2ccc(Br)cc2)CC1c1cn(C)c2ccccc12 (centres undefined),-4%,10%,3%,?,28µM*,-6%
Cn1c2nc(=O)[nH]c(=O)c-2cc2ccccc21,/,-6%,/,/,18µM*,/
O=C(CN1CCN(c2ccccc2)CC1)c1ccc2cc[nH]c2c1,1%,-1%,-3%,-1%,?,3%
